Assay results: PubChem BioAssay (NCATS)
Inconclusive results are not listed. Activity calls are given as the source filed them. The call rests on the fitted dose curve; in most records, active means well fitted curve in the direction sought with a large enough effect; inconclusive means small, poorly fitted or top-dose-only effect, or another doubt; inactive means no such curve, though single readings can be large; an effect the other way counts as inactive or inconclusive. Where a SMILES comes first, the peptide text is derived from it. The star is where a group is joined. Cbz = O=C(OCc1ccccc1)*; CH2F = FC*

Key:
HACAT = assay: qHTS assay to identify novel small-molecules to repurpose for Merkel cell carcinoma treatment (AID 1296009); conditions: MCC and control cell lines, CellTiter-Glo viability, 72 h; at 44.8 µM (top of the series) unless noted; further: nearly all actives have a fitted effect of over 60% in size
In short: (§1)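 Cell viability measured by CellTiter-Glo following 72 hr compound treatment at 37 degree celsius, with NPC and MIPE libraries tested in 8- and 11-point concentration series.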

NIH3T3 = assay: as above; conditions: MCC and control cell lines, CellTiter-Glo viability, 72 h; at 44.8 µM (top of the series) unless noted
In short: as §1

C33A = assay: Primary qHTS to identify gynecologic anti-cancer compounds using libraries of approved drugs and bioactive compounds (AID 1345084); conditions: Gynecologic cancer cell panel viability, ATPlite luminescence, 48 h; series mostly up to 57.5 µM; further: on the % scale 0 is the no-effect control and ±100 the full control effect; nearly all actives have a fitted effect of over 55% in size
In short: (§2)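 In this quantitative HTS, cell killing is estimated from loss of ATP-dependent luciferase light. Cells see five compound concentrations over a 48 h exposure.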

CAOV3 = assay: as above; conditions: Gynecologic cancer cell panel viability, ATPlite luminescence, 48 h; series mostly up to 57.5 µM
In short: as §2

CASKI = assay: as above; conditions: Gynecologic cancer cell panel viability, ATPlite luminescence, 48 h; series mostly up to 57.5 µM
In short: as §2

Es-2 = assay: as above; conditions: Gynecologic cancer cell panel viability, ATPlite luminescence, 48 h; series mostly up to 57.5 µM
In short: as §2

HeLa = assay: as above; conditions: Gynecologic cancer cell panel viability, ATPlite luminescence, 48 h; series mostly up to 57.5 µM
In short: as §2

Hek293T = assay: as above; conditions: Gynecologic cancer cell panel viability, ATPlite luminescence, 48 h, control line for the selectivity index; series mostly up to 57.5 µM
In short: as §2

JEG-3 = assay: as above; conditions: Gynecologic cancer cell panel viability, ATPlite luminescence, 48 h; series mostly up to 57.5 µM
In short: as §2

OV90 = assay: as above; conditions: Gynecologic cancer cell panel viability, ATPlite luminescence, 48 h; series mostly up to 57.5 µM
In short: as §2

PA-1 = assay: as above; conditions: Gynecologic cancer cell panel viability, ATPlite luminescence, 48 h; series mostly up to 57.5 µM
In short: as §2

SKOV3 = assay: as above; conditions: Gynecologic cancer cell panel viability, ATPlite luminescence, 48 h; series mostly up to 57.5 µM
In short: as §2

Tov-21-G = assay: as above; conditions: Gynecologic cancer cell panel viability, ATPlite luminescence, 48 h; series mostly up to 57.5 µM
In short: as §2

Tov112D = assay: as above; conditions: Gynecologic cancer cell panel viability, ATPlite luminescence, 48 h; series mostly up to 57.5 µM
In short: as §2

COC(=O)CC[C@H](NC(=O)[C@H](CC(C)C)NC(=O)OCc1ccccc1)C(=O)N[C@@H](Cc1cnc[nH]1)C(=O)N[C@@H](CC(=O)OC)C(=O)CF (Cbz-LE(OMe)HD(OMe)-CH2F)
inactive: outcome (HACAT) inactive [at 9.27 µM] | outcome (NIH3T3) inactive [at 9.27 µM] | activity change, negative = cytotoxicity (C33A) 16.8% [at 11.6 µM] | activity change, negative = cytotoxicity (CAOV3) 7.02% [at 11.6 µM] | activity change, negative = cytotoxicity (CASKI) 26% [at 11.6 µM] | activity change, negative = cytotoxicity (Es-2) 0.76% [at 11.6 µM] | activity change, negative = cytotoxicity (HeLa) 6.25% [at 11.6 µM] | activity change, negative = cytotoxicity (Hek293T) 2.96% [at 11.6 µM] | activity change, negative = cytotoxicity (JEG-3) -14.9% [at 11.6 µM] | activity change, negative = cytotoxicity (OV90) 0.73% [at 11.6 µM] | activity change, negative = cytotoxicity (PA-1) -3.2% [at 11.6 µM] | activity change, negative = cytotoxicity (SKOV3) -4.39% [at 11.6 µM] | activity change, negative = cytotoxicity (Tov-21-G) 4.92% [at 11.6 µM] | activity change, negative = cytotoxicity (Tov112D) 6.4% [at 11.6 µM]

CC1(C)CC[C@]2(C(=O)O[C@@H]3O[C@H](CO)[C@@H](O)[C@H](O)[C@H]3O)CC[C@]3(C)C(=CCC4[C@@]5(C)C[C@H](O)[C@H](O[C@@H]6OC[C@@H](O)[C@H](O)[C@H]6O)[C@@](C)(CO)C5CC[C@]43C)C2C1 (stereo not given in full)
inactive: outcome (HACAT) inactive [at 9.27 µM] | outcome (NIH3T3) inactive [at 9.27 µM] | activity change, negative = cytotoxicity (C33A) 6.67% [at 11.6 µM] | activity change, negative = cytotoxicity (CAOV3) 10.5% [at 11.6 µM] | activity change, negative = cytotoxicity (CASKI) 2.82% [at 11.6 µM] | activity change, negative = cytotoxicity (Es-2) 1.33% [at 11.6 µM] | activity change, negative = cytotoxicity (HeLa) 24.4% [at 11.6 µM] | activity change, negative = cytotoxicity (Hek293T) 12.6% [at 11.6 µM] | activity change, negative = cytotoxicity (JEG-3) 17% [at 11.6 µM] | activity change, negative = cytotoxicity (OV90) 6.42% [at 11.6 µM] | activity change, negative = cytotoxicity (PA-1) 8.05% [at 11.6 µM] | activity change, negative = cytotoxicity (SKOV3) 21.5% [at 11.6 µM] | activity change, negative = cytotoxicity (Tov-21-G) -9.27% [at 11.6 µM] | activity change, negative = cytotoxicity (Tov112D) 3.56% [at 11.6 µM]

C/C=C/C(=O)OC1/C=C/C(O)C(OC(C)=O)CCC(=O)OC1C (stereo not given)
inactive: outcome (HACAT) | outcome (NIH3T3) | Potency (C33A) | Potency (CAOV3) | outcome (CASKI) | Potency (Es-2) | Potency (HeLa) | Potency (Hek293T) | Potency (JEG-3) | Potency (OV90) | Potency (PA-1) | Potency (SKOV3) | Potency (Tov-21-G) | Potency (Tov112D)

COc1cc(/C=C/C(=O)OC[C@H]2O[C@@H](OC3CC(C)=C(C(=O)O)C(C)(C)C3)[C@H](O)[C@@H](O)[C@@H]2O)cc(OC)c1O (stereo not given in full)
inactive: outcome (HACAT) inactive [at 17.4 µM] | outcome (NIH3T3) inactive [at 17.4 µM] | Potency (C33A) | Potency (CAOV3) | outcome (CASKI) | Potency (Es-2) | Potency (HeLa) | Potency (Hek293T) | Potency (JEG-3) | Potency (OV90) | Potency (PA-1) | Potency (SKOV3) | Potency (Tov-21-G) | Potency (Tov112D)

C[C@@H]1O[C@@H](O[C@H]2[C@H](O[C@H]3[C@H](O[C@H]4CC[C@@]5(C)C(CC[C@]6(C)C5CC=C5[C@@H]7CC(C)(C)C[C@@H](O)[C@]7(C)CC[C@]56C)[C@@]4(C)CO)O[C@H](C(=O)O)[C@@H](O)[C@@H]3O)O[C@H](CO)[C@H](O)[C@@H]2O)[C@H](O)[C@H](O)[C@H]1O (stereo not given in full)
inactive: outcome (HACAT) inactive [at 9.27 µM] | outcome (NIH3T3) inactive [at 9.27 µM] | activity change, negative = cytotoxicity (C33A) -1.56% [at 11.6 µM] | activity change, negative = cytotoxicity (CAOV3) 6.93% [at 11.6 µM] | activity change, negative = cytotoxicity (CASKI) 9.29% [at 11.6 µM] | activity change, negative = cytotoxicity (Es-2) 0.369% [at 11.6 µM] | activity change, negative = cytotoxicity (HeLa) 7.52% [at 11.6 µM] | activity change, negative = cytotoxicity (Hek293T) -1.54% [at 11.6 µM] | activity change, negative = cytotoxicity (JEG-3) 7.46% [at 11.6 µM] | activity change, negative = cytotoxicity (OV90) 7.08% [at 11.6 µM] | activity change, negative = cytotoxicity (PA-1) 4.96% [at 11.6 µM] | activity change, negative = cytotoxicity (SKOV3) 11% [at 11.6 µM] | activity change, negative = cytotoxicity (Tov-21-G) 5.74% [at 11.6 µM] | activity change, negative = cytotoxicity (Tov112D) 0.964% [at 11.6 µM]
